Compound activity: PubChem, several laboratories
Shown are actives, neighbours in structure and some others; about 4% of the full set was active somewhere.
Cl transport mod = modulators of human KCC2 chloride dependent transport | Q9H2X9 | KCC2 cells, thallium flux FluoZin-2 fluorescence | B-score of Tl+ flux slope (higher = more flux/activation; lower = inhibition) at 10 µM | 190,000 compounds, 2.2% hits | AID 1456;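 active = thallium flux slope and its plate-corrected score both differing from the plate sample mean at a set confidence after two filtering rounds, in either direction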;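 also: slope of fluorescence scaled to starting intensity during 10 to 20 s after thallium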
HSV augment = HSV replication enhancement | HSV replication augmentation in cells, fold increase | maximum fold increase | 220,000 compounds, 0.005% hits | AID 1956; in the data active = maximum fold increase above about 1.5; inconclusive = no clear call, values can overlap the other calls; tested in PC3 cells
Measles CPE = protection of cells from measles virus; Measles virus-infected cells, CPE protection, absorbance; protection (pct of control), % at 4 µM; 140,000 compounds, 1.5% hits; in the data active = protection mostly above about 24%, no sharp cut-off; inactive = mostly below about 26%
Arbovirus inh = blocks arbovirus infection; arbovirus infection cell-based antiviral screen; inhibition, % at 10 µM; 200,000 compounds, 0.37% hits; in the data active = inhibition above about 30%
ROMK primary = human ROMK K+ channel modulation, primary screen; 130,000 compounds, 2% hits; Tet-inducible ROMK, thallium flux fluorescence; actives lie on both sides; B-score at 10 µM; AID 1918;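 active = signal ratio slope over the read window, or its plate-corrected B-score, at least 3 SD from the plate mean, either direction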;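 also: B-score of the F/F0 ratio slope over 7 to 12 s after thallium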
ROMK retest = human ROMK channel modulation, retest confirmation | AID 1917 | shares compounds with ROMK primary | ROMK thallium flux, fluorescence ratio; stronger effect = lower value | normalized thallium flux (F/F0 slope) at 10 µM | 3,000 compounds, 54% hits;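 active = Flux at 10 µM at least 3 SD below or above vehicle control mean in one or both replicates; inconclusive = no clear call, values can overlap the other calls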
Numbers stand for hits; – = inactive; ? = inconclusive; · = no result given.

SMILES	Cl transport mod	HSV augment	Measles CPE	Arbovirus inh	ROMK primary	ROMK retest
O=c1[nH]c(=O)n(Cc2ccccc2Cl)c(O)c1/C=C1/C=CC=N1	–	–	·	–	2.6	?
C=CCN1C(=O)NC(=O)/C(=C/c2cc3c4c(c2)CCCN4CCC3)C1=O	–	–	–	–	-4.3	0.056
COc1cc(/C=C/[N+](=O)[O-])ccc1O	–	–	–	–	-6.99	0.051
CNC(=O)N(C)c1ccc(C(O)(C(=O)OC)C(F)(F)F)cc1 (stereo not drawn)	–	–	·	·	·	·
Cc1ccc(S(=O)(=O)Nc2cc(C(=O)N3CCC4(CC3)OCCO4)ccc2N2CCCCC2)cc1	·	–	–	–	–	·
Cc1cc(NC(=O)CCl)on1	–	–	·	–	–	·
CC1CC(OC(=O)c2ccccc2)(c2ccccc2)C(C)CN1C (stereo not drawn)	–	–	·	·	·	–
OC(COCc1ccc(Cl)cc1)CN1CC=C(c2ccccc2)CC1 (stereo not drawn)	–	–	–	–	-3.3	0.06
CC(NCc1ccc(Cl)c(Cl)c1)C(O)c1ccccc1 (stereo not drawn)	–	–	–	–	–	·
COc1ccc(CCNCc2ccc(F)cc2)cc1OC	–	–	–	–	–	·
CC(=O)Nc1ccccc1C(=O)OCc1ccccc1F	–	–	·	–	–	·
Cc1ccsc1C(=O)C1CCCN(Cc2ccc(-n3cccn3)cc2)C1 (stereo not drawn)	–	–	·	–	–	·
Cc1nn(Cc2ccccc2)c(C)c1C(=O)OCC(=O)Nc1cc(S(C)(=O)=O)ccc1Cl	–	–	·	–	–	·
CCN1CCN(Cc2ccc(OC(F)(F)F)cc2)CC1	–	–	–	–	·	·
Cc1cccn2c(=O)c3cc(C(=O)N4CCC5(CC4)OCCO5)n(C)c3nc12	·	·	–	–	5.35	–
CS(=O)(=O)N1CCN(C(=N)N[N+](=O)[O-])CC1	–	–	·	–	-2.6	–
Cc1ccc(OCC(=O)N2CCN(CC3CC4C=CC3C4)CC2)cc1 (stereo not drawn)	·	–	–	–	-2.1	0.067
CC(C)c1ccc(N=Nc2c(O)[nH]c(=O)[nH]c2=O)cc1	–	–	·	·	·	·
CC(C)(C)c1cc([N+](=O)[O-])cc(C(C)(C)C)c1O	–	·	·	–	·	–
O=c1[nH]c(=S)[nH]c(O)c1N=Nc1ccc(S(=O)(=O)N2CCc3ccccc32)cc1	–	–	·	–	–	·
CC[C@H]1CN(C)C[C@@]2(C(=O)OC)Cc3c([nH]c4ccccc34)C(=O)C[C@@H]12	·	–	·	·	·	·
Cc1cccc(C)c1NC(=O)CN(C)CC(=O)Nc1ccc(C#N)c(Cl)c1	–	–	–	–	·	·
CC(C)NS(=O)(=O)c1ccc(OCC(=O)N2CCN(Cc3ccccc3)CC2)cc1	–	–	·	·	–	·
O=C1NC2NC(=O)N([N+](=O)[O-])C2N1 (stereo not drawn)	–	–	·	·	·	·
O=C(Cc1ccc([N+](=O)[O-])cc1)N1CCN(Cc2ccc3c(c2)OCO3)CC1	–	–	·	·	–	·
SMILES	Cl transport mod	HSV augment	Measles CPE	Arbovirus inh	ROMK primary	ROMK retest
CN1CCN(c2cn[nH]c(=O)c2Cl)CC1	–	–	·	–	–	·
CCOc1cc(CNC(C)C(O)c2ccccc2)cc(Cl)c1OCC (stereo not drawn)	–	–	–	–	-2.8	0.059
COC(=O)C1=C(c2cc3ccccc3s2)C[C@@H]2CC[C@H]1N2C(=O)NCCNC(C)=O	·	–	·	·	·	·
NP(=O)(Oc1ccccc1Cl)Oc1ccccc1Cl	–	–	·	–	-3.1	0.064
CCOc1ccccc1-n1c(O)c(C=Nc2ccc(N(CC)CC)cc2)c(=O)[nH]c1=O	–	–	–	–	2.7	–
CC(C)(C)NC(=S)/N=C(\N)N[N+](=O)[O-]	–	–	·	–	–	·
O=c1[nH]c(=O)n(-c2ccccc2)c(O)c1/C=C1/C(c2ccccc2)=Nc2ccccc21	–	–	–	–	-5.4	0.055
O=C1NC(=O)C2(Cc3ccccc3N3CCCC32)C(=O)N1Cc1ccccc1 (stereo not drawn)	–	–	–	–	·	·
CCN(CC)c1ccc(N=Cc2c(O)n(Cc3ccccc3)c(=O)[nH]c2=O)cc1	–	?	–	–	-8.3	0.049
C1=C(c2c[nH]c3ccccc23)CCN(Cc2ccccc2)C1	–	–	·	–	-3.71	0.0496
CCCN1CC(C)C(OC(C)=O)(c2ccccc2)CC1C (stereo not drawn)	·	–	–	–	·	·
CCOC(=O)C1=C(N)OC2=C(C(=O)CCC2)C12C(=O)N1c3c(ccc(C)c32)C(C)=CC1(C)C (stereo not drawn)	–	–	–	–	-5.89	0.0587
COC1CC(OC2CCC3(C)C(CCC4C3CCC3(C)C(C5=CC(=O)OC5)C(OC(C)=O)CC43O)C2)OC(C)C1OC1OC(COC2OC(CO)C(O)C(O)C2O)C(O)C(O)C1O (stereo not drawn)	–	–	·	·	·	?
Cn1cccc1/C=C1/C(=O)NC(=O)N(C(C)(C)C)C1=O	–	–	·	·	4.2	–
COc1ccc(/C=C2/C(=O)NC(=O)N(C3CCCCC3)C2=O)cc1CSc1ccccn1	–	–	–	–	·	·
CCCCC1(CCCC)C(=O)NC(=Nc2cccc(C)c2)NC1=O	–	–	–	–	·	0.052
